About 11,000 (3.5%) of roughly 310,000 compounds were called active. Inconclusive results (about 8%) are left out. The sample as a whole holds a higher share of actives than the screen did. A number with no mark means an inactive call. Calls come from the whole dose curve; as a rule, active = well fitted inhibition curve with a large enough effect; inconclusive = small, poorly fitted or top-dose-only effect, or effect the other way; inactive = flat fitted curve, though single readings scatter.
% is set by controls: 0 for no effect and ±100 for the full control effect; potency is the fitted concentration of half-maximal effect.

This assay in a line: VP16 counterscreen qHTS for inhibitors of ROR gamma transcriptional activity.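 Note: Gal4-VP16 expression switched on by copper sulfate through the metallothionein promoter; nearly all actives have a fitted effect of over 50% in size.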 The conditions noted are these: Drosophila S2 Gal4-VP16 UAS-luciferase, luminescence, 20 h; series mostly up to 53.6 µM; activity, negative = inhibition: at the top concentration.
With `CC(=O)N(C)c1ccc(NC(=O)Nc2cccc3ccccc23)cc1`, the “activity, negative = inhibition” value was -1.22%.

`O=C1CSC(c2ccccc2)N1c1nc(-c2ccc(Cl)cc2Cl)cs1` (stereo not drawn): the “activity, negative = inhibition” value is -5.04%.

`CC(C)(C)c1ccc(Cn2nnc3c(=O)[nH]c(C4CCCN(C(=O)c5ccco5)C4)nc32)cc1` (stereo not drawn): the “activity, negative = inhibition” value was -1.24%.

With `Cc1ccc(S(=O)(=O)NCc2ccc(C(=O)NC3CCC(C)CC3)cc2)cc1` (stereo not drawn), the “activity, negative = inhibition” value is -9.72%.

Consider `CCC(Cc1ccccc1)NS(=O)(=O)c1ccc2c(c1)NC(=O)CS2` (stereo not drawn), for which the “activity, negative = inhibition” value was 1.55%.

As for `COc1ccc(C(=O)NCc2nnc(SCC(=O)NC3=NCCS3)n2C)cc1`, the “activity, negative = inhibition” value was 2.32%.

With `CN(C)CCCn1c(=O)n(Cc2ccccc2)c(=O)c2c3c(sc21)CCCCC3`, the “activity, negative = inhibition” value was -8.02%.

As to `CN(Cc1nc2ccccc2c(=O)[nH]1)Cc1cc(=O)oc2ccc3ccccc3c12`, the “activity, negative = inhibition” value is -10.9%.

`CC(C)(C)c1cc(C(=O)N/N=C/c2ccc([N+](=O)[O-])s2)n[nH]1`: the Potency is 12.6 µM (active).

As for `Cc1cccc(C(=O)NC(=S)N(C)C2CCCCC2)c1`, the Potency is 2.24 µM (active).

As to `COc1cc(C(=O)NCc2cc3cc(Cl)ccc3n2C)cc(OC)c1OC`, the “activity, negative = inhibition” value is -1.94%.

On to `O=C(NCCS(=O)(=O)N1CCN(c2ccccc2F)CC1)c1ccc(Br)o1`, for which the “activity, negative = inhibition” value was 1.1%.

As to `COc1ccc(CNc2cc(C)cc(C)c2)cc1OC`, the “activity, negative = inhibition” value is 4.88%.

Turning to `COc1cccc(N2CC(C(=O)Nc3c(C)cccc3C)CC2=O)c1` (stereo not drawn), the “activity, negative = inhibition” value was 0.144%.

As for `Cc1cccc(N2CCN(S(=O)(=O)c3ccc(-c4cc(C)no4)s3)CC2C)c1` (stereo not drawn), the “activity, negative = inhibition” value is 1.53%.

As for `Cc1cc(C(=O)CSc2nc(N)cc(=O)[nH]2)c(C)n1CCc1ccc(Cl)cc1`, the “activity, negative = inhibition” value was -18.2%.

With `O=C(c1cc(C(F)(F)F)cc(C(F)(F)F)c1)N1CCC2(CC1)CN(c1ccncc1)C2`, the “activity, negative = inhibition” value is 10.8%.

On to `CC(C)(C)CC(C)(C)NCC(O)COCCOc1ccc(Br)cc1` (stereo not drawn), for which the Potency was 11.2 µM (active).

For the molecule `Cc1n[nH]c(=O)nc1N/N=C/c1cccs1`, the Potency was 11.2 µM (active).

For the molecule `CC(C)c1ccc2c([Si](C)(C)C)c3c(nc2c1)-c1cccc(=O)n1C3`, the “activity, negative = inhibition” value is 4.7%.

For the molecule `Cc1c(Cl)c([N+](=O)[O-])nn1CCCC(=O)Nc1cc(Cl)ccc1Cl`, the “activity, negative = inhibition” value is -0.0276%.

In the case of `COCc1ccc(CN2CCC(Oc3ccc(C(=O)NCc4ccccn4)cc3)CC2)o1`, the “activity, negative = inhibition” value is 1.21%.

For `CC(=O)NC(=S)Nc1ccc(NC(=S)NC(=O)c2ccc([N+](=O)[O-])cc2)cc1`, the “activity, negative = inhibition” value was -20.7%.

Take `O=C(N/N=C/c1ccoc1)c1ccc(Cl)cc1Cl`: the “activity, negative = inhibition” value is -4.59%.

As for `COc1ccc(C(=O)NC(=S)NNC(=O)CCc2ccccc2)cc1`, the Potency is 15.8 µM (active).

Consider `COC(=O)c1cc(-c2cccs2)nc2ccccc12`, for which the “activity, negative = inhibition” value is -5.93%.

`O=[N+]([O-])c1c(NCCO)cc(Sc2nc3ccccc3s2)c2nonc12`: the Potency is 5.01 µM (active).

Regarding `Cc1cccc(NC(=O)c2cccc(C(=O)Nc3cccc(C)c3C)n2)c1C`, the “activity, negative = inhibition” value was 19%.

Turning to `Cc1ccc(S(=O)(=O)Nc2ccc3ncccc3c2)cc1`, the Potency was 17.8 µM (active).

`CC(C)(C)C1CCC(=NNC(=O)c2cc(-c3ccccc3)n[nH]2)CC1` (stereo not drawn): the Potency was 20 µM (active).

As for `CCOc1ccc(C(=O)NC(=S)Nc2ccc(NC(=O)C(C)C)cc2)cc1[N+](=O)[O-]`, the “activity, negative = inhibition” value is 2.81%.

Turning to `CCCn1nnnc1NCc1ccc(OC)cc1`, the “activity, negative = inhibition” value is 4.22%.

Consider `O=C(CNC(=O)c1cccnc1)N/N=C/c1cccnc1`, for which the “activity, negative = inhibition” value was -1.32%.

As to `COc1ccc(NC(=O)CN2C(=O)COc3ccc(S(=O)(=O)N4CCOCC4)cc32)cc1`, the “activity, negative = inhibition” value is 2.73%.

For `C[n+]1ccc(C(=O)NCc2ccccc2)cc1`, the “activity, negative = inhibition” value is -9.88%.

Take `O=C(c1ccccc1)N1CCC(CC2CC(c3ccc(Cl)cc3)=NO2)(C(=O)NCC2CCCCC2)CC1` (stereo not drawn): the “activity, negative = inhibition” value is 11.9%.

Turning to `COc1ccc(N2CCC(N3CCN(C)C(CCO)C3)CC2)cc1` (stereo not drawn), the “activity, negative = inhibition” value was -1.4%.

Regarding `O=C1N=C(N2CCc3ccccc3C2)S/C1=C\c1ccc(O)cc1`, the Potency was 1.58 µM (active).

Consider `COc1cc(/C=C2\SC(=S)N(Nc3ncc(C(F)(F)F)cc3Cl)C2=O)cc(OC)c1OC`, for which the “activity, negative = inhibition” value is -11.4%.

Take `O=C(Nc1cccc(-c2nc3ccccc3[nH]2)c1)c1ccc(C(=O)Nc2cccc(-c3nc4ccccc4[nH]3)c2)cc1`: the Potency was 2.82 µM (active).

As for `COc1cccc(C(=O)NCCSc2ccc(Br)cc2)c1`, the “activity, negative = inhibition” value was -6.02%.

As for `O=C(NCCc1c[nH]c2ccccc12)c1cccc(Br)c1`, the “activity, negative = inhibition” value was 2.54%.

Turning to `COc1ccccc1OCc1ccc(C(=O)NC(C)c2ccccc2)o1` (stereo not drawn), the “activity, negative = inhibition” value is -3%.

`Fc1cc(F)c2nc(Nc3nc4c(F)cccc4s3)sc2c1`: the Potency is 7.08 µM (active).

Regarding `Cc1ccc(NC(=S)NCCN2CCOCC2)cc1`, the “activity, negative = inhibition” value is -2.5%.

As to `Cc1ccc(C(=O)N/C(=C\c2cn(S(=O)(=O)N(C)C)c3ccccc23)C(=O)N2CCCC2)cc1`, the “activity, negative = inhibition” value was -3.97%.

With `Cc1c(Cl)cccc1NC(=S)NCc1ccc2c(c1)OCO2`, the Potency is 11.2 µM (active).

Consider `O=C(Nc1ccc(Br)cc1)c1cc(S(=O)(=O)Nc2ccccn2)ccc1Cl`, for which the “activity, negative = inhibition” value is -5.39%.

As to `CCn1c(C)c(C)c2cc(C(=O)N3CCN(c4cccc(C)c4C)CC3)ccc21`, the “activity, negative = inhibition” value is 1.57%.

Turning to `CCOc1ccc(CN2CCN(CCCc3ccccc3)C(CCO)C2)cc1` (stereo not drawn), the “activity, negative = inhibition” value was 2.21%.

Regarding `CC1CCCCN1C(=O)CCS(=O)(=O)Cc1ccccc1` (stereo not drawn), the “activity, negative = inhibition” value was 1.9%.

In the case of `CN(C)S(=O)(=O)c1cccc(NC(=O)Cc2ccsc2)c1`, the “activity, negative = inhibition” value was -16.8%.

Take `COc1cc(CN2CCC(n3nccc3NC(=O)CCCc3ccccc3)CC2)ccc1O`: the “activity, negative = inhibition” value is 7.71%.

On to `COCCn1c(SCC(=O)N2CCCCCC2)nc2c(c1=O)SCC2`, for which the “activity, negative = inhibition” value is 4.31%.

On to `Cc1nc([N+](=O)[O-])cn1CC(=O)Nc1ccc(Cl)cc1`, for which the “activity, negative = inhibition” value was -5.36%.

Consider `C=CCOc1ccc(/C=C2/C(=O)ON=C2C)cc1OCC`, for which the “activity, negative = inhibition” value is -4.21%.

Turning to `Cc1ccccc1-n1c(C)cc(/C=N/NC(=O)c2ccc(CN3CCOCC3)cc2)c1C`, the activity, negative = inhibition was -2.91% [at 0.365 µM].

Take `CC1=C/C(=N\OS(=O)(=O)c2ccccc2)C=CC1=O`: the Potency was 1.12 µM (active).

For the molecule `COc1ccc(C2c3[nH]c4ccccc4c3C[C@H]3C(=O)N(CC(C)C)CC(=O)N23)c(OC)c1` (stereo partly drawn), the “activity, negative = inhibition” value was -0.271%.

As to `OC(c1nc2ccccc2[nH]1)C(O)C(O)C(O)c1nc2ccccc2[nH]1` (stereo not drawn), the “activity, negative = inhibition” value is -6.56%.

On to `COc1ccc(CCNC(=O)CS(=O)(=O)Cc2nc(-c3ccc(C)cc3)oc2C)cc1OC`, for which the “activity, negative = inhibition” value was 0.714%.

Regarding `Cc1cc(C)nc(N/N=C/c2ccncc2)n1`, the “activity, negative = inhibition” value was -5.52%.

As to `CCN1CC(CN(C)Cc2nc(-c3ccc(Cl)cc3)no2)CC1=O` (stereo not drawn), the Potency was 10 µM (active).

In the case of `COc1cccc(CN(C)C(=O)CC23CC4CC(CC(C4)C2)C3)c1OC`, the “activity, negative = inhibition” value is -3.75%.

In the case of `Cc1cc(=O)n2[nH]c(-c3cccc(Cl)c3)cc2n1`, the “activity, negative = inhibition” value is 14.2%.

Consider `Cc1nn(CCCC(=O)NCc2ccccc2Cl)c(=O)c2nccn12`, for which the “activity, negative = inhibition” value was -1.04%.

With `COc1ccc(OC)c(NC(=O)CN(C)CCOc2ccc(Br)cc2)c1`, the “activity, negative = inhibition” value is -7.46%.

On to `O=C(NCC(=O)N1CCN(c2ccccc2O)CC1)c1ccc2ccccc2c1`, for which the “activity, negative = inhibition” value was 1.8%.
